Records with an inconclusive call do not appear. Values without a mark were called inactive. Activity calls are given as the source filed them. Calls come from the whole dose curve; as a rule, active = well fitted curve in the direction sought with a large enough effect; inconclusive = small, poorly fitted or top-dose-only effect, or another doubt; inactive = no such curve, though single readings can be large; an effect the other way counts as inactive or inconclusive.
molecular target: Endonuclease 4 (Escherichia coli (strain K12)) (UniProt P0A6C1); assay: Counterscreen for APE1 Inhibitors: qHTS Validation Assay for Inhibitors of Endonuclease IV (AID 1708); note: % is set by controls: 0 for no effect and ±100 for the full control effect; conditions: E. coli endonuclease IV, DNA cleavage fluorescence; series mostly up to 57.1 µM; activity change, negative = inhibition: at the top concentration
Outline: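 Enzymatic AP-site incision assay using a double-stranded THF substrate labelled with TAMRA and BHQ-2; released fluorescence signals activity. Enzyme 2 nM, substrate 50 nM, 15 min compound preincubation.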

Compound	activity change, negative = inhibition [%]
COC(=O)C1=CCCN(C)C1	-11.3
COc1ccc(C(=O)N2CCCC2=O)cc1	-4.58
Cc1cc(C(C)(C)C)cc(C)c1CC1=NCCN1	15.6
O=C(O)c1nn(Cc2ccc(Cl)cc2Cl)c2ccccc12	-2.25
NC(=O)CN1CCCC1=O	2.17

test system: not listed separately; assay: qHTS for differential inhibitors of proliferation of Plasmodium falciparum line 7G8 (AID 1815); conditions: Plasmodium falciparum 7G8 proliferation inhibition; series mostly up to 28.7 µM; activity change, negative = inhibition: at the top concentration;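 note: parasite growth measured after three days of incubation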; note: potency is the fitted concentration of half-maximal effect;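 for activity change, negative = inhibition: plate controls were vehicle wells for no effect and reference inhibitor wells for full effect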

Compound	activity change, negative = inhibition [%]	Potency
CCCCCCCCC(=O)NCc1ccc(O)c(OC)c1	-0.747	–
C[N+](C)(C)CCCCCCCCCC[N+](C)(C)C	–	5.01 µM (active)
NC(N)=N/N=C/c1c(Cl)cccc1Cl	–	11.2 µM (active)
O=C1CC2(CCCC2)CC(=O)N1CCCCN1CCN(c2ncccn2)CC1	–	10 µM (active)
CC(N)C(=O)OC(C)(C)Cc1ccc(Cl)cc1 (stereo not drawn)	–	5.62 µM (active)
COC(=O)C1=CCCN(C)C1	-7.8	–
c1ccc2nc(N3CCNCC3)ccc2c1	–	7.94 µM (active)
COc1ccc(C(=O)N2CCCC2=O)cc1	0.948	–
CNC(=O)Oc1ccc2c(c1)[C@]1(C)CCN(C)[C@@H]1N2C	–	5.01 µM (active)
Cc1cc(C(C)(C)C)cc(C)c1CC1=NCCN1	–	7.94 µM (active)
O=C(O)c1nn(Cc2ccc(Cl)cc2Cl)c2ccccc12	5.92	–
NC(=O)CN1CCCC1=O	-1.68	–
CC[C@H]1CN2CCc3cc(OC)c(OC)cc3[C@@H]2C[C@@H]1C[C@H]1NCCc2cc(OC)c(OC)cc21	–	0.126 µM (active)
